CYP2C9 inhib – inhibitors of human CYP2C9 | CYP2C9 Supersomes, luciferin-H conversion, luminescence | inhibition, % at 5 µM | 96,000 tested, 20% active | AID 777;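 active = blocking of liver enzyme CYP2C9 beyond about 50% at 5 µM, limit read from the data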
Target sequence (P11712 whole entry, looked up): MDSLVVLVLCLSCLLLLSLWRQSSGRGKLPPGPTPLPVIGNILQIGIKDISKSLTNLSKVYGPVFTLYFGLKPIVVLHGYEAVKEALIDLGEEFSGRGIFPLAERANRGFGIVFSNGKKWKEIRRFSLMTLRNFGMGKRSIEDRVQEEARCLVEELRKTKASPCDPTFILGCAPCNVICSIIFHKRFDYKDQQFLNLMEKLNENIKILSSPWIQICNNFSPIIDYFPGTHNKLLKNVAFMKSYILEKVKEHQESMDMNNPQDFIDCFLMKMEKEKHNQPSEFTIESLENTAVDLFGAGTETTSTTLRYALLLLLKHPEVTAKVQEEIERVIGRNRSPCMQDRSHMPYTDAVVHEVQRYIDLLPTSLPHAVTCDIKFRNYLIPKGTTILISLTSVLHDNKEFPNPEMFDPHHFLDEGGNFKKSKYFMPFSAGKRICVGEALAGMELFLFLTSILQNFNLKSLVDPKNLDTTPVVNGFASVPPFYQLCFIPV
sEH inhibitor – blocks human soluble epoxide hydrolase activity. P34913. 91,000 tested, 0.34% active. inhibition, % at 2 µM. recombinant human sEH enzymatic activity assay; in the data active = inhibition above about 80%
CYP2C9 act – CYP2C9 (human) activation | P11712 | recombinant CYP2C9, luciferin-H conversion, luminescence; stronger effect = higher value; factor 1 = untreated enzyme, 0 = blocked | activation factor at 5 µM | 96,000 tested, 1.4% active;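 active = activation factor of 2 or more for CYP2C9 at a 5 µM dose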;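 also: 0 = sulfaphenazole-blocked wells and 1 = vehicle-only wells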
sEH act – soluble epoxide hydrolase (human) activation; P34913; purified human sEH enzymatic activity, activator screen; activation, % at 2 µM; 91,000 tested, 0.04% active; AID 717; in the data active = activation above about 37%
CYP2C19 act – increases human CYP2C19 enzyme activity; P33261; recombinant CYP2C19, luciferin-H EGE luminescence; stronger effect = higher value; 0 = fully inhibited enzyme, 1 = untreated enzyme; AID 1025; 96,000 tested, under 10 active; activation factor at 5 µM;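 active = activation factor of at least 2 at 5 µM in the primary screen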;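 also: 0 = wells with 2.5 mM tranylcypromine and 1 = vehicle-only wells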
CYP2C19 inhib – blocks human cytochrome P450 2C19; P33261; CYP2C19 Supersomes, luciferin-H EGE luminescence, 30 min; inhibition, % at 5 µM; 96,000 tested, 21% active;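 active = CYP2C19 inhibition above a set limit at 5 µM in the primary screen, cut at about 50% in these data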;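 also: plate controls were negative control wells for no effect and 2.5 mM tranylcypromine positive control for full effect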
Active calls of the source: *; x = no result shown; ! = not active in a repeat. Most compounds without a hit are left out; they make up all but 27% or so of the library.

SMILES	CYP2C9 inhib	sEH inhibitor	CYP2C9 act	sEH act	CYP2C19 act	CYP2C19 inhib
COc1ccc(NC(=O)CC2C(=O)N(c3ccc(OC)cc3)C(=O)N2CCN2CCN(C)CC2)cc1 (configuration not stated)	3	16	1	-14	1	0
Cc1noc(C)c1COC(=O)C1(c2cccc(F)c2)CCCC1	56*	x	0.4	x	0.6	37
FC(F)(F)c1ccc(CN2CCCCCC2)cc1	18	17	0.8	-15	0.5	53*
Cc1ccc(N/N=C/c2c(O)cc(C)oc2=O)cc1	50*	12	0.5	-13	0.6	37
CCc1ccc(NC(=O)C2C3C=CC(C4CC34)C2C(=O)O)cc1 (configuration not stated)	x	-2	x	3	x	x
Cn1c(=O)c2c(nc(CN3CCN(c4cccc(Cl)c4)CC3)n2CCc2ccccc2)n(C)c1=O	x	-2	x	5	x	x
COC(=O)c1ccccc1NC(=O)c1cccc(NC(=O)c2ccc(Br)o2)c1C	14	7	0.9	-6	0.6	35
COc1ccc(C)cc1NC(=O)CSc1nnc(-c2cc3cccc(OC)c3o2)n1N	19	10	0.8	-11	0.9	8
Cc1ccc(CNC(=O)c2oc3ccc(S(=O)(=O)N4CCOCC4)cc3c2C)cc1	20	9	0.8	-7	0.8	16
O=C(NCc1cccnc1)c1sc2cc(Cl)ccc2c1Cl	46	9	0.5	-8	0.2	79*
N#Cc1c(N2C(=O)C3C4C=CC(C4)C3C2=O)sc2c1CCC2 (configuration not stated)	30	-4	0.7	0	0.4	64*
COc1ccc(NC(=O)C(CC(C)C)NC(=O)c2ccccc2C)cn1 (configuration not stated)	52*	13	0.5	-13	0.5	54*
Cc1cc(C)c(C#N)c(SCC(=O)CC(=O)OC(C)C)n1	53*	x	0.5	x	0.1	91*
COc1ccc(C(c2nnnn2Cc2ccccc2)N2CCN(c3nc4ccccc4s3)CC2)cc1 (configuration not stated)	63*	x	0.4	x	0.5	54*
COCCCNC(=O)c1ccccc1SC	-33	-7	1.3	7	1.1	-15
O=C(CN1CCC2(CC1)OCCO2)c1ccc2cc[nH]c2c1	2	x	1	x	0.1	86*
COc1ccc(CCN(Cc2cc3cccc(C)c3[nH]c2=O)C(=O)NC2CCCCC2)cc1OC	75*	21	0.3	-23	0.3	66*
CCCCSCCCNC(=O)Nc1cccc(OC)c1	73*	69	0.3	-69	0.2	80*
Cc1ccnc(NC(=O)CCC(=O)N(CC(=O)NC2CCCCC2)c2cccc(C)c2C)c1	56*	9	0.4	-8	0.6	42
CCC(NC(=O)NC1=NCCS1)(C(F)(F)F)C(F)(F)F	-13	x	1.1	x	1	-4
Cc1ccc(OCc2nc(-c3ccc(-n4cccc4)cc3)no2)cc1C	-91	2	1.9	-2	1	0
CCOC(=O)c1nnn(-c2nn3nnnc3c3ccccc23)c1C	55*	-3	0.4	3	1.1	-11
COC(=O)c1nonc1NCn1nnc2ccccc21	-9	7	1.1	-4	0.7	28
C=CCOc1ccc(NC(=O)C(=O)NCCCn2ccnc2)cc1	47	6	0.5	-4	0.5	48
Cc1ccc(NC(=O)c2cccc(N3C(=O)CCC3=O)c2)nc1	-1	14	1	-15	1.2	-24
SMILES	CYP2C9 inhib	sEH inhibitor	CYP2C9 act	sEH act	CYP2C19 act	CYP2C19 inhib
Cc1ccc(Cn2ccc(-c3cnc(-c4ccccc4)s3)n2)cc1	7	-15	0.9	13	1	-4
COc1ccc(NC(=O)c2ccc(-n3cccn3)nc2)cc1	42	0	0.6	3	0.9	10
c1cc(-c2nnc3sc(C4CCCCC4)nn23)ccn1	21	x	0.8	x	0.1	88*
CCC(NC(=O)N(Cc1ccccc1)Cc1ccc2c(c1)OCO2)(C(F)(F)F)C(F)(F)F	94*	-3	0.1	4	0	100*
COc1cc2c(cc1OC)C(c1ccc(N(C)C)cc1)CC(=O)N2 (configuration not stated)	6	-4	0.9	7	0.5	46
CCN(CC)C(=O)CN(c1ccc(F)c(Cl)c1)S(C)(=O)=O	-7	-16	1.1	15	0.7	33

Bioassay records: PubChem BioAssay, several laboratories
